Measured values from PubChem BioAssay (Tox21).
Inconclusive results are not listed. Calls of active or inactive are those of the source. The call rests on the fitted dose curve; in most records, active means well fitted curve in the direction sought with a large enough effect in the repeat runs; inconclusive means weak or mixed curves; inactive means no such curve, though single readings can be large; an effect the other way counts as inactive or inconclusive.

How the values were obtained:
[1] = qHTS RealTime-Glo MT Cell Viability Assay in HepG2 cells - 8 hour (AID 1224873); conditions: RealTime-Glo luminescence; series mostly up to 76.8 µM; further: nearly all actives have a fitted effect of over 55% in size
Method in brief: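 HepG2 cells (600/well) mixed with RealTime-Glo MT reagent, settled 5 h at 37 C/5% CO2 before compound addition. Nonlytic NanoLuc luminescence from viable-cell prosubstrate reduction read repeatedly during 40 h treatment at 37 C.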

[2] = A CellTox Green Cytotoxicity Assay to monitor cytotoxicity in HEK293 cells - 24 hour (AID 1224875); conditions: CellTox Green fluorescence; series mostly up to 76.8 µM; further: nearly all actives have a fitted effect of over 45% in size; further: potency means the concentration at half of the fitted maximal effect
Method in brief: (§1)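 Real-time, in one plate: 600 HEK293 cells/well with dead-cell DNA dye, pinned compound after 5 h, 37 C incubation over 40 h; viable cells give no appreciable fluorescence.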

[3] = A CellTox Green Cytotoxicity Assay to monitor cytotoxicity in HepG2 cells - 16 hour (AID 1224876); conditions: CellTox Green fluorescence; series mostly up to 76.8 µM; further: nearly all actives have a fitted effect of over 45% in size
Method in brief: (§2)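 Cytotoxicity was tracked as dead-cell DNA fluorescence in HepG2 cells treated with test compounds at 37 C; each time-point value comes from one kinetic series spanning 0, 8, 16, 24, 32 and 40 h.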

[4] = qHTS RealTime-Glo MT Cell Viability Assay in HepG2 cells - 32 hour (AID 1224877); conditions: RealTime-Glo luminescence; series mostly up to 76.8 µM; further: nearly all actives have a fitted effect of over 55% in size; further: potency means the concentration at half of the fitted maximal effect
Method in brief: (§3)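 Luminescence read-out: viable HepG2 cells reduce a prosubstrate to a NanoLuc substrate, giving a signal proportional to live cell number. Reads taken at 0, 8, 16, 24, 32 and 40 h of compound exposure at 37 C.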

[5] = A CellTox Green Cytotoxicity Assay to monitor cytotoxicity in HepG2 cells - 24 hour (AID 1224878); conditions: CellTox Green fluorescence; series mostly up to 76.8 µM; further: nearly all actives have a fitted effect of over 45% in size
Method in brief: as §2

[6] = qHTS RealTime-Glo MT Cell Viability Assay in HEK293 cells - 0 hour (AID 1224880); conditions: RealTime-Glo luminescence; series mostly up to 76.8 µM; further: top concentration of the series differs between compounds; nearly all actives have a fitted effect of over 45% in size
Method in brief: (§4)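 Kinetic, non-lysing viability readout. Seed HEK293 (600/well) with reagent, incubate 5 h at 37 C/5% CO2, pin 23 nL compound in DMSO, incubate at 37 C, read luminescence at 0, 8, 16, 24, 32, 40 h.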

[7] = A CellTox Green Cytotoxicity Assay to monitor cytotoxicity in HEK293 cells - 32 hour (AID 1224881); conditions: CellTox Green fluorescence; series mostly up to 76.8 µM; further: nearly all actives have a fitted effect of over 40% in size; further: potency means the concentration at half of the fitted maximal effect
Method in brief: as §1

[8] = A CellTox Green Cytotoxicity Assay to monitor cytotoxicity in HepG2 cells - 0 hour (AID 1224882); conditions: CellTox Green fluorescence; series mostly up to 76.8 µM; further: nearly all actives have a fitted effect of over 35% in size
Method in brief: as §2

[9] = A CellTox Green Cytotoxicity Assay to monitor cytotoxicity in HepG2 cells - 32 hour (AID 1224883); conditions: CellTox Green fluorescence; series mostly up to 76.8 µM; further: nearly all actives have a fitted effect of over 50% in size
Method in brief: as §2

[10] = qHTS RealTime-Glo MT Cell Viability Assay in HepG2 cells - 16 hour (AID 1224885); conditions: RealTime-Glo luminescence; series mostly up to 76.8 µM; further: nearly all actives have a fitted effect of over 50% in size
Method in brief: as §3

[11] = qHTS RealTime-Glo MT Cell Viability Assay in HEK293 cells - 8 hour (AID 1224887); conditions: RealTime-Glo luminescence; series mostly up to 76.8 µM; further: nearly all actives have a fitted effect of over 50% in size; further: potency means the concentration at half of the fitted maximal effect; on activity change, negative = cytotoxicity: top concentration of the series differs between compounds
Method in brief: as §4

[12] = A CellTox Green Cytotoxicity Assay to monitor cytotoxicity in HEK293 cells - 16 hour (AID 1224888); conditions: CellTox Green fluorescence; series mostly up to 76.8 µM; further: nearly all actives have a fitted effect of over 35% in size
Method in brief: as §1

[13] = qHTS RealTime-Glo MT Cell Viability Assay in HepG2 cells - 0 hour (AID 1224889); conditions: RealTime-Glo luminescence; series mostly up to 76.8 µM; further: nearly all actives have a fitted effect of over 50% in size
Method in brief: as §3

[14] = A CellTox Green Cytotoxicity Assay to monitor cytotoxicity in HepG2 cells - 8 hour (AID 1224890); conditions: CellTox Green fluorescence; series mostly up to 76.8 µM; further: nearly all actives have a fitted effect of over 45% in size
Method in brief: as §2

[15] = qHTS assay to identify small molecule antagonists of the estrogen receptor alpha (ER-alpha) signaling pathway using the BG1 cell line in the presence of 0.1 nM 17-beta-estradiol - cell viability counter screen (AID 1259241); conditions: VM7Luc4E2 (BG1) viability, CellTiter-Fluor protease, 22 h, 0.1 nM estradiol agonist added; series mostly up to 92.4 µM; further: nearly all actives have a fitted effect of over 40% in size
Method in brief: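 Live-cell protease activity (CellTiter-Fluor fluorescence, 30 min) was read in the same wells after VM7Luc4E2 cells had been exposed to compounds with 0.1 nM 17beta-estradiol for 22 hr at 37C.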

[16] = qHTS assay to identify small molecule antagonists of the androgen receptor (AR) signaling pathway using the MDA cell line in the presence of 0.5 nM R1881 - cell viability counter screen (AID 1259242); conditions: MDA-kb2 viability, CellTiter-Fluor protease fluorescence, 16 h; series mostly up to 92.4 µM; further: nearly all actives have a fitted effect of over 45% in size
Method in brief: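 Cells seeded at 3,000/well and allowed 5 hr at 37C, 0% CO2 before compound transfer and R1881 (0.5 nM final) addition; 16 hr later, live-cell protease fluorescence indicated cytotoxicity.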

[17] = A CellTox Green Cytotoxicity Assay to monitor cytotoxicity in HepG2 cells - 40 hour (AID 1224879); conditions: CellTox Green fluorescence; series mostly up to 76.8 µM; further: nearly all actives have a fitted effect of over 40% in size
Method in brief: as §2

[18] = A CellTox Green Cytotoxicity Assay to monitor cytotoxicity in HEK293 cells - 8 hour (AID 1224884); conditions: CellTox Green fluorescence; series mostly up to 76.8 µM; further: nearly all actives have a fitted effect of over 35% in size
Method in brief: as §1

[19] = qHTS RealTime-Glo MT Cell Viability Assay in HEK293 cells - 24 hour (AID 1224886); conditions: RealTime-Glo luminescence; series mostly up to 76.8 µM; further: nearly all actives have a fitted effect of over 50% in size; further: potency means the concentration at half of the fitted maximal effect; on activity change, negative = cytotoxicity: top concentration of the series differs between compounds
Method in brief: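 Nonlytic real-time viability readout: viable cells convert prosubstrate to NanoLuc substrate, giving luminescence proportional to live cell number. HEK293, 600 cells/well, compound added after 5 h, continuous culture at 37 C.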
On the % scale 0 is the no-effect control and ±100 the full control effect.

O=C1CCc2cc(OCCCCc3nnnn3C3CCCCC3)ccc2N1
inactive: Potency [1] | Potency [2] | Potency [3] | Potency [4] | Potency [5] | Potency [6] | Potency [7] | Potency [8] | Potency [9] | Potency [10] | Potency [11] | Potency [12] | Potency [13] | Potency [14] | Potency [15] | Potency [16]

COc1cc(/C=C/c2ccccc2)oc(=O)c1
inactive: Potency [1] | Potency [2] | Potency [3] | Potency [4] | Potency [5] | Potency [17] | Potency [6] | Potency [7] | Potency [8] | Potency [9] | Potency [10] | Potency [11] | Potency [12] | Potency [13] | Potency [14] | Potency [15] | Potency [16]

COc1c(C)c2c(c(O)c1C/C=C(\C)CCC(=O)OCCN1CCOCC1)C(=O)OC2
inactive: Potency [1] | Potency [2] | Potency [3] | Potency [4] | Potency [5] | Potency [6] | Potency [7] | Potency [8] | Potency [9] | Potency [18] | Potency [10] | Potency [19] | Potency [11] | Potency [12] | Potency [13] | Potency [14] | Potency [15] | Potency [16]

Cc1nc(-c2ccc(Cl)cc2)oc1COC(C)(C)C(=O)O
inactive: Potency [1] | Potency [2] | Potency [3] | Potency [4] | Potency [5] | Potency [17] | Potency [6] | Potency [7] | Potency [8] | Potency [9] | Potency [18] | Potency [19] | Potency [11] | Potency [12] | Potency [13] | Potency [14] | Potency [15] | Potency [16]

CCC(C)(CCC(C)C)C(=O)[O][Sn]([CH3])([CH3])[O]C(=O)C(C)(CC)CCC(C)C (stereo not given)
inactive: Potency [1] | Potency [2] | Potency [3] | Potency [4] | Potency [5] | Potency [6] | Potency [7] | Potency [8] | Potency [9] | Potency [18] | Potency [10] | Potency [11] | Potency [12] | Potency [13] | Potency [14] | Potency [15] | Potency [16]

CC/C=C\CCCCCO
inactive: Potency [1] | Potency [2] | Potency [3] | Potency [4] | Potency [6] | Potency [7] | Potency [8] | Potency [18] | Potency [10] | Potency [19] | Potency [11] | Potency [12] | Potency [13] | Potency [14] | Potency [15] | Potency [16]

CC[N+](CC)(CC)CCOC(=O)C(C1CCCC1)C1CCCC1
inactive: Potency [1] | Potency [2] | Potency [3] | Potency [4] | Potency [5] | Potency [17] | Potency [6] | Potency [7] | Potency [8] | Potency [9] | Potency [18] | Potency [11] | Potency [12] | Potency [13] | Potency [14] | Potency [15]

CC1(C)CCC[C@]2(C)[C@H]3CC(=O)O[C@]3(C)CC[C@@H]12
active: Potency [2] 49 µM | Potency [7] 49 µM
inactive: Potency [1] | Potency [3] | Potency [17] | Potency [6] | Potency [8] | Potency [9] | Potency [10] | Potency [19] | Potency [11] | Potency [13] | Potency [14] | Potency [16]

O=C(Oc1ccccc1)Oc1ccccc1
active: Potency [4] 48.8 µM
inactive: Potency [1] | Potency [2] | Potency [3] | Potency [5] | Potency [17] | Potency [6] | Potency [7] | Potency [8] | Potency [9] | Potency [18] | Potency [11] | Potency [12] | Potency [13] | Potency [15] | Potency [16]

[Cl][Pt-2]([Cl])([Cl])[Cl]
inactive: Potency [1] | Potency [2] | Potency [3] | Potency [4] | Potency [5] | Potency [17] | Potency [6] | Potency [7] | Potency [8] | Potency [9] | Potency [18] | Potency [11] | Potency [12] | Potency [13] | Potency [14] | Potency [15] | Potency [16]

C#C[C@]1(OC(C)=O)CC[C@H]2[C@@H]3CCC4=C/C(=N/O)CC[C@@H]4[C@H]3CC[C@@]21CC
active: Potency [19] 23.9 µM | Potency [11] 21.3 µM
inactive: Potency [1] | Potency [2] | Potency [3] | Potency [4] | Potency [5] | Potency [17] | Potency [6] | Potency [7] | Potency [8] | Potency [9] | Potency [18] | Potency [12] | Potency [13] | Potency [14] | Potency [15]

Cc1cccc(C)c1NC(=O)c1ccc(N)cc1
inactive: Potency [1] | Potency [2] | Potency [3] | Potency [4] | Potency [5] | Potency [17] | Potency [6] | Potency [7] | Potency [8] | Potency [9] | Potency [18] | Potency [19] | Potency [11] | Potency [12] | Potency [13] | Potency [14] | Potency [15] | Potency [16]

CN(C)CCN1CCN(c2cccc(Cl)c2)C1=O
inactive: Potency [1] | Potency [2] | Potency [3] | Potency [4] | Potency [5] | Potency [17] | Potency [6] | Potency [7] | Potency [8] | Potency [9] | Potency [18] | Potency [12] | Potency [13] | Potency [15]

CC(C)Cn1cnc2c(N)nc3ccccc3c21
inactive: viability change, negative = cytotoxic [1] -0.187% [at 15.8 µM] | activity change [2] 3.75% [at 15.8 µM, stronger effect = higher value] | cytotoxicity increase [3] -13.4% [at 15.8 µM] | activity change, negative = cytotoxic [4] -0.3% [at 15.8 µM] | cytotoxicity increase [17] -14.5% [at 15.8 µM] | activity change, negative = cytotoxicity [6] -0.941% [at 15.8 µM] | cytotoxicity increase [7] 3.99% [at 15.8 µM] | cytotoxicity [8] -9.84% [at 15.8 µM] | cytotoxicity increase [9] -12% [at 15.8 µM] | cytotoxicity increase [18] 2.79% [at 15.8 µM] | activity change, negative = cytotoxic [10] 0.56% [at 15.8 µM] | activity change [12] 2.2% [at 15.8 µM, stronger effect = higher value] | activity change, negative = cytotoxicity [13] 12.8% [at 15.8 µM] | cytotoxicity increase [14] -11.4% [at 15.8 µM] | activity change, negative = cytotoxicity [15] 3.02% [at 19 µM] | viability change, negative = cytotoxic [16] -4.33% [at 19 µM]
